Values joined by “and” are separate entries in the source; they are usually repeats but may differ in a detail not shown here. Equal entries are not always repeated. In all, about 320,000 compounds went through this assay and about 2,100 (0.66%) were called active. Inconclusive results (about 53%) are left out. The call rests on the fitted dose curve; in most records, active means well fitted inhibition curve with a large enough effect in the signal ratio, with a control signal flat (not every such curve was filed as active); inconclusive means small, poorly fitted or top-dose-only effect, or effect the other way, or a change in a side signal; inactive means flat fitted curve, though single readings scatter; the % refers to the signal ratio. Many of the other results were omitted from the sample, so actives are more common in it than they were.

The values below come from PubChem BioAssay AID2685 (National Center for Advancing Translational Sciences (NCATS), 2010).
Potency means the concentration at half of the fitted maximal effect.

A short description of the experiment: qHTS Assay for Lipid Storage Modulators in Drosophila S3 Cells.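 On cell number change: cells counted by Cell Tracker Red CMTPX staining in the red channel.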 On lipid storage change, negative = inhibition: on the % scale 0 is the no-effect control and ±100 the full control effect. The note with it: BODIPY lipid droplet fluorescence, 18-24 h, cells fed with added oleic acid; cell number change: measured here: cell count max response; series mostly up to 46.1 µM; lipid storage change, negative = inhibition: at the top concentration. A digest of the protocol: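 Laser-scanning cytometry quantifies lipid droplet accumulation (500–530 nm total intensity; droplet/cell object ratio) in oleic acid-fed (400 uM added) Drosophila S3 cells treated with a concentration series. 20 uM Triacsin C defined 100% inhibition.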
For the molecule `CC1=C(C#N)C(NC(=O)C2CCCCC2)(C(F)(F)F)C(=O)N1` (configuration not stated), the “lipid storage change, negative = inhibition” value was 5.78% (inactive) and the cell number change came out at 14.5%.

For `COCCn1c(SCC(=O)Nc2ccc(F)cc2)nc2ccccc2c1=O`, the “lipid storage change, negative = inhibition” value was -11.7% (inactive) and the cell number change worked out at 3.47%.

Regarding `CCn1cc(CN2CCC(Oc3ccc(C(=O)N4CCCCC4)cc3)CC2)cn1`, the “lipid storage change, negative = inhibition” value is -6.41% (inactive).

For `COc1ccc(CCNC(=O)C2CC(c3ccccc3[N+](=O)[O-])=NO2)cc1` (configuration not stated), the “lipid storage change, negative = inhibition” value was 5.21% (inactive) and the cell number change is 17.6%.

In the case of `CCn1c(SCC(=O)Nc2cccc(S(=O)(=O)N(C)c3ccccc3)c2)nnc1C1CC1`, the “lipid storage change, negative = inhibition” value is -1.58% (inactive) and the cell number change is 0.735%.

On to `Cc1cc(Cl)c2oc(C(=O)N(C)CCCCN3CCOCC3)c(C)c2c1`, for which the Potency is 1.3 µM (active) and the cell number change was found to be -10.7%.

On to `Cc1cccc(N2C(=O)c3ccc(C(=O)Nc4c[nH]c(=O)[nH]c4=O)cc3C2=O)c1`, for which the “lipid storage change, negative = inhibition” value was 2.68% (inactive) and the cell number change was -0.423%.

In the case of `CCN(CC(=O)NC1CCCC1)S(=O)(=O)c1ccc(C)cc1`, the call was inactive.

As for `O=C(O)c1ccc(N2C(=O)CC(N3CCN(c4cccc(Cl)c4)CC3)C2=O)cc1` (configuration not stated), the “lipid storage change, negative = inhibition” value was 9.41% (inactive) and the cell number change came to -9.85%.

Turning to `CCCCn1c(N)c(N(CC)C(=O)C2CCCC2)c(=O)[nH]c1=O`, the “lipid storage change, negative = inhibition” value was 1.39% (inactive) and the cell number change was 14.7%.

For the molecule `Cn1c(=O)c2c(nc(SCC(=O)N3CCCCCC3)n2C)n(C)c1=O`, the “lipid storage change, negative = inhibition” value is 2.93% (inactive) and the cell number change stood at 8.11%.

Regarding `COc1ccc(C(C)=O)cc1CN1C(=O)NC2(CCCCCCC2)C1=O`, the “lipid storage change, negative = inhibition” value was 2.83% (inactive) and the cell number change amounted to 6.34%.

`CCCCCCCCNC(=O)c1cccnc1SCC(=O)Nc1ccc(OC)cc1OC`: the Potency is 20.6 µM (active) and the cell number change was -25.3%.

Turning to `COc1cc(OC)cc(C(=O)OCC(=O)Nc2sccc2C(N)=O)c1`, the “lipid storage change, negative = inhibition” value was -18.4% (inactive) and the cell number change was 2.18%.

Regarding `COc1ccc(CCNC(=O)Cn2cccc2C(=O)c2ccccc2)c(OC)c1`, the “lipid storage change, negative = inhibition” value was 2.64% (inactive) and the cell number change came out at 6.75%.

As for `CC1(C)C(C=C(Cl)Cl)C1C(=O)N(Cc1ccccc1Cl)C1CCS(=O)(=O)C1` (configuration not stated), the “lipid storage change, negative = inhibition” value is 14.8% (inactive) and the cell number change is -19.9%.

As for `O=C(O)/C(=C\C(=O)c1ccccc1)Nc1ccccc1`, the “lipid storage change, negative = inhibition” value is 19.7% (inactive) and the cell number change worked out at 1.05%.

For the molecule `Nc1cnc(Br)cc1Br`, the outcome was inactive and the cell number change was -3.4%.

On to `Cc1ccc(NC2OC(CO)C(O)C2O)cc1[N+](=O)[O-]` (configuration not stated), for which the “lipid storage change, negative = inhibition” value was -8.08% (inactive) and the cell number change was -2.09%.

Turning to `N#C/C(=C\c1ccc(OCc2ccccc2)cc1)C(=O)Nc1ccc(C(=O)O)cc1`, the Potency is 20.6 µM (active) and the cell number change was 12.2%.

In the case of `O=C(NCCCN1CCOCC1)C(=O)NCC1OCCN1S(=O)(=O)c1cc(F)ccc1F` (configuration not stated), the “lipid storage change, negative = inhibition” value was 4.03% (inactive) and the cell number change is 10.3%.

Regarding `CC(OC(=O)C1CC(=O)N(Cc2ccco2)C1)C(=O)Nc1ccc(F)cc1Cl` (configuration not stated), the “lipid storage change, negative = inhibition” value is -1.45% (inactive) and the cell number change amounted to -0.141%.

Regarding `CCOc1cc(/C=C2\SC(=N)N(c3nonc3N)C2=O)ccc1OCC(N)=O`, the outcome was inactive and the cell number change is 1.49%.

On to `O=C(Cc1ccccc1)NC1CCN(C(=O)NCc2ccccc2)CC1`, for which the “lipid storage change, negative = inhibition” value is -20.6% (inactive) and the cell number change is -0.661%.

`O=C(CSc1nc2ccc([N+](=O)[O-])cc2[nH]1)NC1CCCC1`: the “lipid storage change, negative = inhibition” value was 4.94% (inactive) and the cell number change came to 16%.

For the molecule `O=C(COC(=O)c1ccc(Br)c(S(=O)(=O)N2CCOCC2)c1)NCC1CCCO1` (configuration not stated), the Potency is 0.58 µM (active) and the cell number change was -0.879%.

As for `COc1ccccc1NC(=O)C1CCCN(c2ncnc3c2nc2n3CCCCC2)C1` (configuration not stated), the call was inactive and the cell number change turned out to be -12.6%.

`COc1ccc(NC(=O)[C@@H](NC(=O)c2ccccc2)C(C)C)cc1S(=O)(=O)N1CCCCC1`: the “lipid storage change, negative = inhibition” value was -1.46% (inactive) and the cell number change worked out at -2.25%.

As to `CC(C)(C)OC(=O)N1CCN(c2ccc(NC(=O)c3ccco3)cc2)CC1`, the Potency was 3.26 µM (active) and the cell number change was 4.03%.

As to `O=C(COC(=O)c1ccco1)c1ccc(S(=O)(=O)N2CCCCC2)cc1`, the “lipid storage change, negative = inhibition” value is -15.9% (inactive) and the cell number change was -13.5%.

With `NC(=O)c1ccccc1OCc1cccc2ccccc12`, the result was inactive.

For the molecule `COc1cccc(/C(O)=C2/C(=O)C(=O)N(CCN(C)C)C2c2ccc(Br)cc2)c1` (configuration not stated), the Potency was 2.31 µM (active) and the cell number change was 3.06%.

Turning to `Cc1ccsc1C(=O)N(C)CC(=O)Nc1ccccc1Br`, the lipid storage change, negative = inhibition was 15.6% [at 0.0737 µM] (inactive).

Take `CCC(C)c1ccc(NC(=O)Nc2cnccn2)cc1` (configuration not stated): the “lipid storage change, negative = inhibition” value is -6.7% (inactive) and the cell number change was 13.7%.

In the case of `Cc1cccc(C)c1NC(=O)CN(C)C(=O)c1cccc(S(=O)(=O)N2CCN(C)CC2)c1`, the cell number change is 10.4% and the lipid storage change, negative = inhibition was -25% [at 0.0737 µM] (inactive).

On to `CCCNC(=O)Nc1cccc(NC(C)=O)c1`, for which the “lipid storage change, negative = inhibition” value is -8.89% (inactive) and the cell number change is -9.94%.

Consider `CCOC(=O)C(C)(C)N(Cc1ccccc1C)S(=O)(=O)c1ccc(Cl)c([N+](=O)[O-])c1`, for which the “lipid storage change, negative = inhibition” value is -15.8% (inactive) and the cell number change stood at -1.56%.

`CCOC(=O)[C@H]1[C@H]2COc3cc(OC)ccc3[C@@H]2N2C(=O)c3cc(F)c(F)cc3NC(=O)[C@@]12C`: the Potency was 6.51 µM (active) and the cell number change is -3.7%.

Take `Cc1cc(NC(=O)c2cccs2)ncc1NC(=O)c1cccc(F)c1`: the “lipid storage change, negative = inhibition” value was -8.75% (inactive) and the cell number change was 0.447%.

`CC(C)CSc1nc2c(c(=O)[nH]c(=O)n2C)n1CCc1ccccc1`: the “lipid storage change, negative = inhibition” value is 12.1% (inactive) and the cell number change was 0.065%.

Regarding `CN(C)S(=O)(=O)Nc1cccc(Br)c1`, the Potency entry was “inactive”; the cell number change was 0.321% and 14.1%.

Take `O=C(CN1CCN(S(=O)(=O)c2ccccc2)CC1)NCCc1ccccc1`: the “lipid storage change, negative = inhibition” value is 0.573% (inactive) and the cell number change turned out to be 12.2%.

Regarding `CCc1ccc(CNC(=O)C2CCN(S(=O)(=O)N3CCC4(CC3)OCCO4)CC2)cc1`, the “lipid storage change, negative = inhibition” value was 2.59% (inactive) and the cell number change was determined as 0.101%.

In the case of `N#Cc1cncc(-c2ccc3c(c2)OCCOCCOCCOCCOCCO3)n1`, the “lipid storage change, negative = inhibition” value was 9.67% (inactive) and the cell number change came to 3.78%.

Take `Nc1nc(SCC(=O)Nc2cccnc2Cl)n[nH]1`: the molecule was called inactive.

Consider `CCOC(=O)Cn1nc(C)c([N+](=O)[O-])c1C`, for which the “lipid storage change, negative = inhibition” value is 2.28% (inactive) and the cell number change stood at 2.33%.
